{"source": "PubChem BioAssay (EPA / NIEHS)", "note": "The source made the active and inactive calls. Rule for the calls: active = hit-call score of the fitted dose curve at least 0.9, where 1 is the maximum; inactive = score below 0.9."}
{"assay": "ATG_TA_CIS: Attagene CIS-FACTORIAL HepG2 Assay for human TA Basal Promoter (AID 2282964)", "conditions": "HepG2 Attagene CIS-factorial TA basal promoter reporter; actives raise or lower the signal", "description": "ATG_CIS is a cell-based, multiplexed-readout assay that uses HepG2, a human liver cell line, with measurements taken at 24 hours after chemical dosing in a 24-well plate.ATG_TA_CIS is one of 52 assay component(s) measured or calculated from the ATG_CIS assay. It is designed to make measurements of mRNA induction, a form of inducible reporter, as detected with fluorescence intensity signals by Reverse transcription polymerase chain reaction (RT-PCR) and Capillary electrophoresis technology.Data from the assay component ATG_TA_CIS was analyzed into 1 assay endpoint. This assay endpoint, ATG_TA_CIS, was analyzed with bidirectional fitting relative to DMSO as the negative control and baseline of activity. Using a type of inducible reporter, measures of mRNA for gain or loss-of-signal activity can be used to understand the background control at the transcription factor-level as they relate to the gene . Furthermore, this assay endpoint can be referred to as a secondary readout, because this assay has produced multiple assay endpoints where this one serves a background control function. To generalize the intended target to other relatable targets, this assay endpoint is annotated to the background measurement intended target family, where the subfamily is internal marker.\nHuman liver HepG2 cells are transiently transfected with multiple reporter transcription units (MRTUs) in 6-well plates using FuGene 6 reagent (Roche; 3 ml FuGene/1 mg DNA). The MRTU constructs are regulated by a cis-regulating element (promoter). […] A major difference between the CIS and TRANS system is that in CIS activities of endogenous TFs are measured, whereas the TRANS assay evaluates changes in activities of exogenous, chimeric NR-Gal4 proteins. […] At the end of 24 hour incubation, total RNA was isolated using TriZol reagent (Invitrogen). The isolated RNA is then reverse-transcribed using oligo(dT) primer and Mo-MLV reverse transcriptase (Invitrogen) with DNAse I (Ambion) treatment for 30 min. The one-tenth of the produced cDNA was amplified by PCR using Taq DNA polymerase (Invitrogen) and two reporter sequence-specific primers. The PCR products were fluorescently labeled by primer extension with 6-arboxyfluorescein (6-FAM) 5'-labeled reporter sequence-specific primer (2 min at 95 C, 20 s at 68 C and 10 min at 72 C) and these products were digested with 5U of HpaI (New England Biolabs) for 2h at 37 C. The fragments were purified using Qiaquick PCR columns (Qiagen), analyzed on an ABI 3130xL genetic analyzer (Applied Biosystems) with peak positions identified by using a set of X-rhodamine (ROX)-labeled MapMarker1000 molecular weight standards (BioVentures). The raw capillary electrophoresis data was processed using Attagraph software (Attagene)."}
{"compound": "CN1Cc2c(N)cccc2C(c2ccccc2)C1", "note": "(stereo not given)", "outcome": "inactive"}
{"compound": "CCCCCCCCCCCCN(CCCCCCCCCCCC)CCCCCCCCCCCC", "outcome": "inactive"}
{"compound": "O=C(O)CCCCC1CCSS1", "note": "(stereo not given)", "outcome": "inactive"}
{"compound": "NNc1nc(-c2ccc(N)cc2)cs1", "outcome": "inactive"}
{"compound": "CCC(=O)OCCC(C)CCC=C(C)C", "note": "(stereo not given)", "outcome": "inactive"}
{"compound": "CCCCCOC(=O)CCC", "outcome": "inactive"}
{"compound": "C=CC(C)(C)O", "outcome": "inactive"}
{"compound": "Cc1ncc([N+](=O)[O-])n1C", "outcome": "inactive"}
{"compound": "OC[C@H]1O[C@H](O[C@]2(CCl)O[C@H](CCl)[C@@H](O)[C@@H]2O)[C@H](O)[C@@H](O)[C@H]1Cl", "outcome": "inactive"}
{"compound": "OCCOc1cccc(OCCO)c1", "outcome": "inactive"}
{"compound": "CCCCNC(=O)NS(=O)(=O)c1ccc(N)cc1", "outcome": "inactive"}
{"compound": "CNCCO", "outcome": "inactive"}
{"compound": "CCC(O)CO", "note": "(stereo not given)", "outcome": "inactive"}
{"compound": "CC(C)OP(=O)(CP(=O)(OC(C)C)OC(C)C)OC(C)C", "outcome": "inactive"}
{"compound": "CC(=O)Nc1ccc(C)cc1C", "outcome": "inactive"}
{"compound": "O=Cc1ccc(F)cc1", "outcome": "inactive"}
{"compound": "C=CC[N+](C)(C)CC=C", "outcome": "inactive"}
{"compound": "C[C@]12CC[C@H]3[C@@H](CCC4=CC(=O)CC[C@@]43C)[C@@H]1CC[C@@H]2C(=O)CO", "AC50": "61 µM (active)"}
{"compound": "CC1CC(OC(=O)c2ccccc2O)CC(C)(C)C1", "note": "(stereo not given)", "outcome": "inactive"}
{"compound": "CC(C)[C@H]1CC[C@@H](C)CC1=O", "outcome": "inactive"}
{"compound": "Cc1ccc(C(=O)c2cc(O)c(O)c([N+](=O)[O-])c2)cc1", "outcome": "inactive"}
{"compound": "CC(=O)OCc1ccc2c(c1)OCO2", "outcome": "inactive"}
{"compound": "CO[Si](C)(OC)c1ccccc1", "outcome": "inactive"}
{"compound": "NC(=O)c1ccccc1Cl", "outcome": "inactive"}
{"compound": "C=C(C)[C@@H]1CCC2=CC(=O)C[C@@H](C)[C@]2(C)C1", "outcome": "inactive"}
{"compound": "CCN(CC)c1ccc(C(=C2C=CC(=[N+](CC)CC)C=C2)c2ccc(S(=O)(=O)O)cc2S(=O)(=O)[O-])cc1", "outcome": "inactive"}
{"compound": "CC1CCC(C(C)(C)O)CC1", "note": "(stereo not given)", "outcome": "inactive"}
{"compound": "O=C(O)CCSCCC(=O)O", "outcome": "inactive"}
{"compound": "O=C1C(c2[nH]c3ccc(S(=O)(=O)O)cc3c2O)=Nc2ccc(S(=O)(=O)O)cc21", "outcome": "inactive"}
{"compound": "CC(C)(C)NC(N)=O", "outcome": "inactive"}
{"compound": "C#C[C@]1(O)CC[C@H]2[C@@H]3CCC4=Cc5oncc5C[C@]4(C)[C@H]3CC[C@@]21C", "AC50": "8.11 µM (active)"}
{"compound": "O=C1CCCCCCCCCCOCCCCO1", "outcome": "inactive"}
{"compound": "CC1(CO)CN(c2ccccc2)NC1=O", "note": "(stereo not given)", "outcome": "inactive"}
{"compound": "CC(CC(C)(C)C)CC(C)(C)CC(C)(C)C", "note": "(stereo not given)", "outcome": "inactive"}
{"compound": "CCCCCCCCCCCCCOS(=O)(=O)O", "outcome": "inactive"}
{"compound": "CCCCCCCCCC=O", "outcome": "inactive"}
{"compound": "COc1nc(C)nc(N)n1", "outcome": "inactive"}
{"compound": "OCCCCCO", "outcome": "inactive"}
{"compound": "Nc1cc([N+](=O)[O-])ccc1O", "outcome": "inactive"}
{"compound": "CCCCO", "outcome": "inactive"}
